Our source for the AC50 and outcome values is PubChem BioAssay (EPA / NIEHS).

The structures appear in SMILES notation. Results filed as inconclusive are left out. The source made the active and inactive calls. Rule for the calls: active = hit-call score of the fitted dose curve at least 0.9, where 1 is the maximum; inconclusive = response in the unintended direction; inactive = score below 0.9.

In experiment [1] the target is Type-1 angiotensin II receptor (Homo sapiens) (UniProt P30556). The experiment can be described thus: NVS_GPCR_hAT1: NovaScreen (NVS) G Protein-Coupled Receptor Assay for human Angiotensin II receptor type 1 (AT1) (AID 2283263). The gist of the method: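 Hits from a 25 uM duplicate screen (threshold e.g. 30% inhibition) were run in concentration-response with 50 uM top concentration. Displacement of specific radioligand from KAN-TS membrane preparations measured after 3 h by filter scintillation, DMSO as baseline.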

The target in experiment [2] is human Dopamine Receptor D2 (DRD2), DRD2 (gene 1813) (UniProt P14416). The experiment can be described thus: NVS_GPCR_hDRD2s: NovaScreen (NVS) G Protein-Coupled Receptor Assay for human Dopamine Receptor D2 (DRD2) (AID 2283266). Summed up:
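Test compound (25 uM, duplicate in the primary screen; concentration series at follow-up) competed with radioligand for human DRD2 in CHO-derived membrane protein. Filter-based scintillation counting was done 1.5 hours after dosing, with loss of signal analysed against DMSO.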

For experiment [3], the target named is D(1A) dopamine receptor (Homo sapiens) (UniProt P21728). The experiment is described as follows: NVS_GPCR_hDRD1: NovaScreen (NVS) G Protein-Coupled Receptor Assay for human Dopamine Receptor D1 (DRD1) (AID 2283269). The gist of the method:
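Cell-free radioligand binding to human DRD1 from HEK293 membranes, read 1 h after dosing by filter-based scintillation counting. Loss of signal versus DMSO baseline marks displacement. Primary screen at 25 uM single concentration in duplicate; actives followed up in concentration series.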

In experiment [4] the target is human Neuropeptide Receptor Y1 (NPY1), NPY1R (gene 4886) (UniProt P25929). The experiment can be described thus: NVS_GPCR_hNPY1: NovaScreen (NVS) G Protein-Coupled Receptor Assay for human Neuropeptide Receptor Y1 (NPY1) (AID 2283276). The gist of the method:
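Displacement of specific radioligand from NPY1 receptor of SK-N-MC origin, read by filtration and scintillation after 1 h. Compounds first tested at 25 uM in duplicate, then actives in concentration series; signal loss relative to DMSO.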

Experiment [5] addresses human Neurokinin, NK2 Receptor, TACR2 (gene 6865) (UniProt P21452). The experiment is described as follows: NVS_GPCR_hNK2: NovaScreen (NVS) G Protein-Coupled Receptor Assay for human Neurokinin, NK2 Receptor (AID 2283278).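 Note: actives reduce bound radioligand signal relative to DMSO baseline.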 The gist of the method:
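CHO-derived membrane protein, radioligand displacement, filter scintillation read at 4 h post-dose. Single-point 25 uM in duplicate, then concentration series for actives; DMSO as negative control.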

In experiment [6] the target is human Adrenergic, Beta 3 Receptor (Adrb3), ADRB3 (gene 155) (UniProt P13945). The experiment can be described thus: NVS_GPCR_hAdrb3: NovaScreen (NVS) G Protein-Coupled Receptor Assay for human Adrenergic, Beta 3 Receptor (Adrb3) (AID 2283262). Summed up:
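A cell-free filter binding assay read by scintillation counting, with displacement of a specific radioligand measured after 1 hour. The receptor source was SK-N-MC extracts (cells pretreated with isoproterenol and 8-bromo-cAMP). Compounds were first tested at 25 uM in duplicate and then in concentration series.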

Experiment [7] addresses human Vasopressin 1A Receptor (V1A), AVPR1A (gene 552) (UniProt P37288). The experiment can be described thus: NVS_GPCR_hV1A: NovaScreen (NVS) G Protein-Coupled Receptor Assay for human Vasopressin 1A Receptor (V1A) (AID 2283284). Summed up: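 Single-concentration duplicate screen at 25 uM, with concentration-response follow-up (top 50 uM) for actives. The assay measured displacement of a radioligand from human platelet-derived receptor after 1.5 h, detected by filtration and scintillation counting.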

For experiment [8], the target named is human Histamine 1 Receptor (H1), HRH1 (gene 3269) (UniProt P35367). The experiment can be described thus: NVS_GPCR_hH1: NovaScreen (NVS) G Protein-Coupled Receptor Assay for human Histamine 1 Receptor (H1) (AID 2283268). The gist of the method:
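Filter-based scintillation detection of radioligand binding to human H1, 1 h incubation; chemicals screened in duplicate at 25 uM, then concentration-response; signal loss relative to DMSO taken as activity.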

The subject of experiment [9] is rabbit Platelet Activating Factor Receptor (PAF), gene 100354046. The experiment can be described thus: NVS_GPCR_rabPAF: NovaScreen (NVS) G Protein-Coupled Receptor Assay for rabbit Platelet Activating Factor Receptor (PAF) (AID 2283287). The gist of the method:
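Rabbit platelet membrane preparation; radioligand displacement read by filter-based scintillation counting 1 h after dosing, loss of signal versus DMSO. Primary screen in duplicate at 25 uM, actives followed up in concentration series.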

In experiment [10] the target is human Dopamine Receptor D4.4 (DRD4.4), DRD4 (gene 1815) (UniProt P21917). The experiment is described as follows: NVS_GPCR_hDRD4.4: NovaScreen (NVS) G Protein-Coupled Receptor Assay for human Dopamine Receptor D4.4 (DRD4.4) (AID 2283264). The gist of the method: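 Filter-binding assay with a tritiated or iodinated ligand, cell-free receptor prepared from CHO, 1 hour. Loss of bound radioactivity versus DMSO; single 25 uM duplicate screen, then concentration-response for actives.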

Experiment [11] concerns the target Muscarinic acetylcholine receptor M1 (Homo sapiens) (UniProt P11229). The experiment can be described thus: NVS_GPCR_hM1: NovaScreen (NVS) G Protein-Coupled Receptor Assay for human Muscarinic, M1 Receptor (AID 2283270). The gist of the method: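 Actives from a duplicate 25 uM single-point screen were retested in concentration series. Binding measured as displacement of a radioligand from CHO-derived receptor preparation, 1 h incubation, filtration and scintillation counting, analysed as signal loss against DMSO.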

Experiment [12] has as its target Muscarinic acetylcholine receptor M3 (Homo sapiens) (UniProt P20309). The experiment can be described thus: NVS_GPCR_hM3: NovaScreen (NVS) G Protein-Coupled Receptor Assay for human Muscarinic, M3 Receptor (AID 2283272). Summed up:
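Radioligand displacement binding on human M3 receptor in CHO-derived membranes, 1 h incubation, filter-based scintillation counting. Primary screen in duplicate at 25 uM; actives followed up in concentration series; loss of signal versus DMSO.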

Experiment [13] deals with Muscarinic acetylcholine receptor M2 (Homo sapiens) (UniProt P08172). The experiment is described as follows: NVS_GPCR_hM2: NovaScreen (NVS) G Protein-Coupled Receptor Assay for human Muscarinic, M2 Receptor (AID 2283273). The gist of the method: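 Filter-based radiodetection read bound radioligand 1 h after dosing CHO-derived membrane protein. Single-concentration duplicates (25 uM) first, then concentration-response for actives; signal loss versus DMSO scored.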

Experiment [14] concerns the target human Muscarinic, M4 Receptor, CHRM4 (gene 1132) (UniProt P08173). The experiment can be described thus: NVS_GPCR_hM4: NovaScreen (NVS) G Protein-Coupled Receptor Assay for human Muscarinic, M4 Receptor (AID 2283274). Summed up: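 Filter-based scintillation counting of radioligand bound to CHO-expressed human M4 preparations after 1 h; loss of signal fitted versus DMSO. Initial duplicate testing at 25 uM, concentration-response follow-up for actives.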

For experiment [15], the target named is human Leukotriene B4 Receptor 1 (LTB4-BLT1), LTB4R (gene 1241) (UniProt Q15722). The experiment is described as follows: NVS_GPCR_hLTB4_BLT1: NovaScreen (NVS) G Protein-Coupled Receptor Assay for human Leukotriene B4 Receptor 1 (LTB4-BLT1) (AID 2283271). The gist of the method:
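Cell-free human neutrophil receptor preparation, 1 h exposure, radioligand binding read by filter scintillation counting. Single 25 uM duplicate screen, then concentration series topping at 50 uM; binding loss scored against DMSO baseline.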

Experiment [16] deals with rat Serotonin, 5-Hydroxytryptamine Receptor 1 (5HT1), Non-Selective Binding, Htr1a (gene 24473) (UniProt P19327). The experiment is described as follows: NVS_GPCR_r5HT1_NonSelective: NovaScreen (NVS) G Protein-Coupled Receptor Assay for rat Serotonin, 5-Hydroxytryptamine Receptor 1 (5HT1), Non-Selective Binding (AID 2283286). Summed up:
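Binding of a radioligand to rat cortex membranes is read by filtration and scintillation counting after 1 h. Compounds were screened at 25 uM in duplicate. Actives were then titrated to a top of 50 uM. DMSO is the baseline.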

Experiment [17] concerns the target mouse Cholecystokinin, CCK1 Receptor (CCKA), Cckar (gene 12425) (UniProt O08786). The experiment is described as follows: NVS_GPCR_mCCKAPeripheral: NovaScreen (NVS) G Protein-Coupled Receptor Assay for mouse Cholecystokinin, CCK1 Receptor (CCKA) (AID 2283285). Summed up:
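Chemicals were first screened in duplicate at 25 uM, with those meeting threshold (e.g., 30% inhibition) retested in singleton concentration series to 50 uM maximum. Binding of radioligand to mouse pancreatic membranes was read after 2 h by filtration and scintillation counting.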

Experiment [18] deals with human Neurotensin Receptor (NTS), NTSR1 (gene 4923) (UniProt P30989). The experiment is described as follows: NVS_GPCR_hNTS: NovaScreen (NVS) G Protein-Coupled Receptor Assay for human Neurotensin Receptor (NTS) (AID 2283279). Summed up: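 Compounds competed with a radiolabelled ligand for binding to CHO-derived human neurotensin receptor; bound signal counted after filtration, 1 h. Screened first at a single concentration of 25 uM in duplicate, then concentration series to 50 uM maximum for actives.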

Chain of Muscarinic acetylcholine receptor M2 (Homo sapiens) (P08172 whole entry, looked up): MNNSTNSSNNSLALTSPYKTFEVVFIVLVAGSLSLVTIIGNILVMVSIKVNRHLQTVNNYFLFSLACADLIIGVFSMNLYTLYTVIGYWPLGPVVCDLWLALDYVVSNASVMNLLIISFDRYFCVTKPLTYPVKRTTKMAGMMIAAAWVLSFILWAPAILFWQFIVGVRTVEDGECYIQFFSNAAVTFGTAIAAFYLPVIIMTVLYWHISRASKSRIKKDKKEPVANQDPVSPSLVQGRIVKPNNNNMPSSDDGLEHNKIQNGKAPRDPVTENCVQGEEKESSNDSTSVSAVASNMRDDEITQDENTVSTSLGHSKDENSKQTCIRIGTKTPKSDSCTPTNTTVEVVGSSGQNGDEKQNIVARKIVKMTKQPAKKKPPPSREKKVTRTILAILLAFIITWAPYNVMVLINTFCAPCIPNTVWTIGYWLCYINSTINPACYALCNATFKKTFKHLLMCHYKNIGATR
Chain of D(1A) dopamine receptor (Homo sapiens) (P21728 whole entry, looked up): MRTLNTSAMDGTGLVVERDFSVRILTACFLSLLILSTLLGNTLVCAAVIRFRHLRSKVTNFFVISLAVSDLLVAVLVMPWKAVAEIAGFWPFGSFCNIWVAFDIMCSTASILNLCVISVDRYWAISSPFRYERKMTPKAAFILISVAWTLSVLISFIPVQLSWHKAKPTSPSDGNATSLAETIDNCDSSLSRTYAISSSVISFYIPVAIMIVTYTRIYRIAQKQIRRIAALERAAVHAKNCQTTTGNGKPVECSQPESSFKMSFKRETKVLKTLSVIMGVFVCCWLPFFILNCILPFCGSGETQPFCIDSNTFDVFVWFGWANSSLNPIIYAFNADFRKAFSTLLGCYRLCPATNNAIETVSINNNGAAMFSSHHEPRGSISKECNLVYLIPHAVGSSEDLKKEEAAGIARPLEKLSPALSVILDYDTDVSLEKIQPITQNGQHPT
Chain of human Adrenergic, Beta 3 Receptor (Adrb3), ADRB3 (gene 155) (P13945 whole entry, looked up): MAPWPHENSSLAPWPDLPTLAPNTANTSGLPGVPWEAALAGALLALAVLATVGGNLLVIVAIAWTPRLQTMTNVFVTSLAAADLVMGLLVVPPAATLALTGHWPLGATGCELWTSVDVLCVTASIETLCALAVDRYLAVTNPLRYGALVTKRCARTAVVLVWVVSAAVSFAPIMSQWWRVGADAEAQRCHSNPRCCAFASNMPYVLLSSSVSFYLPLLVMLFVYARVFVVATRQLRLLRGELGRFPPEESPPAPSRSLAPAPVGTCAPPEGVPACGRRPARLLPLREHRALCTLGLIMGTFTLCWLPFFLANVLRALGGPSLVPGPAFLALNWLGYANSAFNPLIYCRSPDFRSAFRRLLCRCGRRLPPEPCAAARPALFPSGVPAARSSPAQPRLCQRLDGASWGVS
Chain of Muscarinic acetylcholine receptor M1 (Homo sapiens) (P11229 whole entry, looked up): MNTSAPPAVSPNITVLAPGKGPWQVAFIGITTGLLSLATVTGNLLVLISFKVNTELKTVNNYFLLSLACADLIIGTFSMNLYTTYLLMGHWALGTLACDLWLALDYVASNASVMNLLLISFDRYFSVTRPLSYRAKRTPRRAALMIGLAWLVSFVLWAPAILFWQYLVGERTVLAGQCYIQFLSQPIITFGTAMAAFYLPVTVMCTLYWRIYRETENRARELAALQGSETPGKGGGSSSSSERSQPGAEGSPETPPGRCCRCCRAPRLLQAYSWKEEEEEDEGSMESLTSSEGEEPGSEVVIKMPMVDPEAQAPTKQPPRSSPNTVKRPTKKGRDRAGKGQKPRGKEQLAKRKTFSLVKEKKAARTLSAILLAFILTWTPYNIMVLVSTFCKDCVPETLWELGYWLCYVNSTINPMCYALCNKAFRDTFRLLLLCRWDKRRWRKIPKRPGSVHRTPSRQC
Chain of human Histamine 1 Receptor (H1), HRH1 (gene 3269) (P35367 whole entry, looked up): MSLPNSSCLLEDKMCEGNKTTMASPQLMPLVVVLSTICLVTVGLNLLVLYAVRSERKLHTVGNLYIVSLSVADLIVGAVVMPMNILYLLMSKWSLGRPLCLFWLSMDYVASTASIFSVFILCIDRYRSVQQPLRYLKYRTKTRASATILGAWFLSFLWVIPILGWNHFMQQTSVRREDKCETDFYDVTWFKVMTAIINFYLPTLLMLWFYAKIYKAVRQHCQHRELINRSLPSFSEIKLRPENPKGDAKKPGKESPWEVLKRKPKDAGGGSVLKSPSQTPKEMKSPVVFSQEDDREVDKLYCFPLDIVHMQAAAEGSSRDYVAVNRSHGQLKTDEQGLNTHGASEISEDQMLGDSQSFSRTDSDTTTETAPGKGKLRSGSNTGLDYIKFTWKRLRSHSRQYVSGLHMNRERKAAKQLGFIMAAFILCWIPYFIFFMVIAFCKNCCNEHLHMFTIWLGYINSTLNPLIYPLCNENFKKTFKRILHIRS
Chain of human Leukotriene B4 Receptor 1 (LTB4-BLT1), LTB4R (gene 1241) (Q15722 whole entry, looked up): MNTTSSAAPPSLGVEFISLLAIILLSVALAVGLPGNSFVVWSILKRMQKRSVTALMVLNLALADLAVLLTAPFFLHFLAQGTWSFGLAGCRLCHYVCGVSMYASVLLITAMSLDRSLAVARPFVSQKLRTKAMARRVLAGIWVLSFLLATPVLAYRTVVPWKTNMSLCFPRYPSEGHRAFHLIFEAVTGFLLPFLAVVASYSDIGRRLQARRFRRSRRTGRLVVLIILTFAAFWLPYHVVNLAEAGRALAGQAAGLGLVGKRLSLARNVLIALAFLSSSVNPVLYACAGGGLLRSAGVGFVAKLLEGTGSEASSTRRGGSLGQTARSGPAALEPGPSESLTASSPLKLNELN
Chain of human Dopamine Receptor D2 (DRD2), DRD2 (gene 1813) (P14416 whole entry, looked up): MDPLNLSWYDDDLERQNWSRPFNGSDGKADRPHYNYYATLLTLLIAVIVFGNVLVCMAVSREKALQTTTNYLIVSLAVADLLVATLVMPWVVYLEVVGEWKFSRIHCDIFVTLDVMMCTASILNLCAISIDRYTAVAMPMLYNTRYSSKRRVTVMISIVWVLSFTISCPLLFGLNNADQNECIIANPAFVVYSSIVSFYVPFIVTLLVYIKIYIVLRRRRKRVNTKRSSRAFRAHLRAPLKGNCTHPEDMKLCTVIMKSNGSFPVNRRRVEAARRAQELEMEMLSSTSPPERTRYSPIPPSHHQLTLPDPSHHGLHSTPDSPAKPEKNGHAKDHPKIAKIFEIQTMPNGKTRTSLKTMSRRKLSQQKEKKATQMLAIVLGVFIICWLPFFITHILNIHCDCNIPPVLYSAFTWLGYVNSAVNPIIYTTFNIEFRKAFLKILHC
Chain of Muscarinic acetylcholine receptor M3 (Homo sapiens) (P20309 whole entry, looked up): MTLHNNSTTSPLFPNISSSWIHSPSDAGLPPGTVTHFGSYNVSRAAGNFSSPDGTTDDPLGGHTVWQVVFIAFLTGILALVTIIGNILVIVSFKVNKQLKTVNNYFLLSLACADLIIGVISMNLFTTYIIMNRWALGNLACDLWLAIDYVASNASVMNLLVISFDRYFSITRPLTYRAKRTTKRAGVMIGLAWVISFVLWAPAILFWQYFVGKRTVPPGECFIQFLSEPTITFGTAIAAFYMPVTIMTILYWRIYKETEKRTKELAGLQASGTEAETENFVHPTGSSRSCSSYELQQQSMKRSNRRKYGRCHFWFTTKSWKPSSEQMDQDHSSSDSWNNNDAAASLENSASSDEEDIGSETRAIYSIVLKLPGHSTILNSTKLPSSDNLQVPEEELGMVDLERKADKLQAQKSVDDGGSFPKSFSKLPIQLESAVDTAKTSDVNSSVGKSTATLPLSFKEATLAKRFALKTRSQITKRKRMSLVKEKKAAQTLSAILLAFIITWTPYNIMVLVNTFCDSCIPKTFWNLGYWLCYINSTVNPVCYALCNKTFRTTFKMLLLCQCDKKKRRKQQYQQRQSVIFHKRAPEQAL
Chain of human Muscarinic, M4 Receptor, CHRM4 (gene 1132) (P08173 whole entry, looked up): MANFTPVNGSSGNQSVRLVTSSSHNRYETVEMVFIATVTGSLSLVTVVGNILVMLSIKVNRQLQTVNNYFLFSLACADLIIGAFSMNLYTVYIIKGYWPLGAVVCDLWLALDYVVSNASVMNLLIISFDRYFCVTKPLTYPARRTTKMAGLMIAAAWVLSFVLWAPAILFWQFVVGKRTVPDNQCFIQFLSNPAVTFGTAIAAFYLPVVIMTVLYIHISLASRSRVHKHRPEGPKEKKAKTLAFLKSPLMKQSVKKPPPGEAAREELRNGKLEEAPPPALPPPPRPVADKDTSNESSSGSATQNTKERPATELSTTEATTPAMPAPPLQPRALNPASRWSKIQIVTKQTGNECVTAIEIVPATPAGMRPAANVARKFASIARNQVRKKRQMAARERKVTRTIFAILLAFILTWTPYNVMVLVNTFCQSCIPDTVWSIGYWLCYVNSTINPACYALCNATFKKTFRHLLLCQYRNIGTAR
Chain of human Neurokinin, NK2 Receptor, TACR2 (gene 6865) (P21452 whole entry, looked up): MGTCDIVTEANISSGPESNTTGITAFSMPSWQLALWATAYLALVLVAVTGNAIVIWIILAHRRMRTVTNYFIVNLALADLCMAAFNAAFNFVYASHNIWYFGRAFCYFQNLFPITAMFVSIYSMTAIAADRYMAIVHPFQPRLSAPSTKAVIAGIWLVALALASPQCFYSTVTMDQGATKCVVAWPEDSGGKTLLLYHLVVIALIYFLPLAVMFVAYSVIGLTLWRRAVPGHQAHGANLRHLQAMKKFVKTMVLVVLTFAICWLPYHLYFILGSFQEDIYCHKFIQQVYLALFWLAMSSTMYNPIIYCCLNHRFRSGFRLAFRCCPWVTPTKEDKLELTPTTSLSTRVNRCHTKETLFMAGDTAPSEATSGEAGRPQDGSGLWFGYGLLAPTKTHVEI
Chain of Type-1 angiotensin II receptor (Homo sapiens) (P30556 whole entry, looked up): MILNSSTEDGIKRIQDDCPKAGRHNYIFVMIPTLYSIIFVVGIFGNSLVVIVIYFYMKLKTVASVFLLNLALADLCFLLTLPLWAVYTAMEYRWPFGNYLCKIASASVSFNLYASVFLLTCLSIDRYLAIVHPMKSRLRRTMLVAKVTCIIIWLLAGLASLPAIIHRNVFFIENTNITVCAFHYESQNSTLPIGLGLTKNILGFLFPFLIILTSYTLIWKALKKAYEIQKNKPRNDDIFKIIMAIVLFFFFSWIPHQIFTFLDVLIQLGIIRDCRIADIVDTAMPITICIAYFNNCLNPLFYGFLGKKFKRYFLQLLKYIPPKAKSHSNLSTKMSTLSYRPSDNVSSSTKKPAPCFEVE

With `O=C1C2CC=CCC2C(=O)N1SC(Cl)(Cl)Cl` (stereo not drawn), the AC50 – broadly, the midpoint of the concentration-response curve, whichever way the signal moves – in [1] was 13.4 µM (active); in experiment [2], 25 µM (active); in [3], 9.65 µM (active); in experiment [4], 9.25 µM (active); in [5], 4.9 µM (active).

For the compound `CCOc1cc(C(C)(C)C)ccc1C1COC(c2c(F)cccc2F)=N1` (stereo not drawn), the compound was classed as inactive in experiment [3].

Consider `O=C(O)c1c(Cl)ccc2cc(Cl)cnc12`, for which, in experiment [6], the outcome was inactive.

For the compound `CC(C)Oc1cccc(NC(=O)c2ccccc2C(F)(F)F)c1`, the call in experiment [6] was inactive.

As to `CN/C(=N\[N+](=O)[O-])NCc1cnc(Cl)s1`, the outcome in experiment [6] and in experiment [7] was inactive.

In the case of `Clc1nc(Cl)nc(Nc2ccccc2Cl)n1`, in experiment [8], the compound was classed as inactive.

For `COP(=S)(OC)SCn1nnc2ccccc2c1=O`, the outcome in experiment [8] was inactive. In experiment [9], the AC50 is 25 µM (active).

On to `CCCN(CC)CC1COC2(CCC(C(C)(C)C)CC2)O1` (stereo not drawn), for which the AC50 is 7.95 µM (active) in [10]; 4.97 µM (active) in experiment [11]; 8.78 µM (active) in experiment [12]; 4.96 µM (active) in experiment [13]; 3.3 µM (active) in experiment [14]. Besides, the result in [2] was inactive.

With `OC(c1ccc(Cl)cc1)(c1ccc(Cl)cc1)C(Cl)(Cl)Cl`, the call in experiment [2] was inactive.

`O=c1n(Cl)c(=O)n(Cl)c(=O)n1Cl`: the compound was called inactive in experiment [11] and in experiment [9].

In the case of `CCC(C)n1c(=O)[nH]c(C)c(Br)c1=O` (stereo not drawn), the call in experiment [8] and in experiment [12] was inactive.

As for `COCC(C)N(C(=O)CCl)c1c(C)csc1C` (stereo not drawn), the outcome in experiment [15] was inactive.

As to `Cc1ccc(N=CN(C)C=Nc2ccc(C)cc2C)c(C)c1`, the call in [3] and in [14] was inactive. Besides, the AC50 in experiment [16] is 0.463 µM (active).

Regarding `CC(C)=CC1C(C(=O)OCc2coc(Cc3ccccc3)c2)C1(C)C` (stereo not drawn), the AC50 in experiment [3] is 11.5 µM (active).

Regarding `CC1(C)C(C=C(Cl)Cl)C1C(=O)OC(C#N)c1cccc(Oc2ccccc2)c1` (stereo not drawn), the result in experiment [1] and in [5] was inactive. Moreover, the AC50 in experiment [17] was 17.1 µM (active).

`COc1cc(OC)nc(NC(=O)NS(=O)(=O)c2ncccc2OCC(F)(F)F)n1`: in experiment [15], the outcome was inactive.

As to `Cn1c(-c2ccccc2)cc(-c2ccccc2)[n+]1C`, the AC50 is 2.84 µM (active) in experiment [11], 9.02 µM (active) in experiment [12], 3.97 µM (active) in [13] and 7.59 µM (active) in experiment [14]. Also, the compound was classed as inactive in experiment [18].

For `CCCCC(C#N)(Cn1cncn1)c1ccc(Cl)cc1` (stereo not drawn), the AC50 was 5.56 µM (active) in [11], 8.08 µM (active) in [12], 14.6 µM (active) in experiment [13] and 7.69 µM (active) in experiment [14].

In the case of `CCCCOCN(C(=O)CCl)c1c(CC)cccc1CC`, in experiment [15], the compound was called inactive.
